For eight compounds, growth results are on record in PubChem BioAssay (NCI).

About 83,000 compounds went through this panel and 20% of them were active in at least one assay; those are over-represented in the sample as a whole.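 Each cell line was grown in a 96-well plate and treated with one concentration of compound for 48 hours. Values below 10 were considered active.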 Values without a mark were called inactive. The source made the active and inactive calls.

Some test systems named below: NCI-H23 lung; NCI-H226 lung; NCI-H322M lung; HOP-62 NSCLC; NCI-H460 lung; NCI-H522 lung; A549/ATCC NSCLC; 786-0 renal; COLO 205 colon; DU-145 prostate; K-562 leukemia; MALME-3M melanoma; MDA-MB-231 breast; RXF 393 renal; SF-268 CNS; SF-295 CNS; SF-539 CNS; UACC-257 melanoma; M14 melanoma.
Assay in all cases: NCI-60 one-dose screen, 48 h (100 = growth as untreated, 0 = no growth, -100 = all killed)
What all share (details): 10 µM unless noted

Consider `COc1cccc(-c2cc(-c3cccs3)c(C#N)c(=O)[nH]2)c1`, for which the growth in the experiment on NCI-H23 lung is 98.9%; in the experiment with NCI-H226 lung it was 110%; in the experiment on NCI-H322M lung, 108%; with HOP-62 NSCLC, 108%; with NCI-H460 lung, 102%; in the experiment on NCI-H522 lung, 98.8%. The growth with A549/ATCC NSCLC is 102%; with 786-0 renal, 94.1%; in the experiment with COLO 205 colon it was 111%; in the experiment with DU-145 prostate, 108%; in the experiment on K-562 leukemia it was 102%; with MALME-3M melanoma it was 110%. The growth in the experiment with MDA-MB-231 breast was 106%; with RXF 393 renal, 117%; in the experiment with SF-268 CNS, 104%; in the experiment on SF-295 CNS, 102%; with SF-539 CNS, 101%; in the experiment on UACC-257 melanoma, 115%. Moreover, the growth with M14 melanoma is 105%.
Take `Clc1ccc(C2=NN[C@H](c3cn(-c4ccccc4)nc3-c3ccccc3)C2)cc1`: the growth in the experiment on NCI-H23 lung was 52%; with NCI-H226 lung, 55%; in the experiment with NCI-H322M lung, 72.5%; with HOP-62 NSCLC, 16.1%; with NCI-H460 lung, 45.5%; in the experiment on NCI-H522 lung, 76.3%. The growth was 46.5% in the experiment with A549/ATCC NSCLC; 83.7% with 786-0 renal; 70.1% with COLO 205 colon; 55.3% with DU-145 prostate; 61.6% with K-562 leukemia; 64.3% in the experiment on MALME-3M melanoma. For the same compound, the growth in the experiment with MDA-MB-231 breast was 64.4%; in the experiment with RXF 393 renal, 42.6%; in the experiment on SF-268 CNS, 74.6%; in the experiment on SF-295 CNS it was -20.8% (active); with SF-539 CNS, 67%; in the experiment with UACC-257 melanoma it was 66.3%. Also, the growth in the experiment on M14 melanoma was 71.1%.
As for `Oc1c(C(Nc2ccccc2Br)c2ccccc2)ccc2cccnc12` (configuration not stated), the growth in the experiment with NCI-H23 lung is 22.2%; in the experiment on NCI-H226 lung, 35%; with NCI-H322M lung, 24.5%; with HOP-62 NSCLC, 19.6%; with NCI-H460 lung it was 5.78% (active); in the experiment with NCI-H522 lung, -1.78% (active). Besides, the growth was 22.6% in the experiment with A549/ATCC NSCLC; 6.91% (active) in the experiment on 786-0 renal; 32.4% in the experiment with COLO 205 colon; 28.8% in the experiment with DU-145 prostate; 11.4% in the experiment on K-562 leukemia; 28.1% with MALME-3M melanoma. Besides, the growth in the experiment on MDA-MB-231 breast was 37.7%; in the experiment with RXF 393 renal, 37.6%; in the experiment with SF-268 CNS it was 18.5%; in the experiment with SF-295 CNS it was 13.6%; with SF-539 CNS it was 19.9%; in the experiment on UACC-257 melanoma, 14.5%. Further, the growth in the experiment with M14 melanoma is -14.2% (active).
Turning to `O=C(Nc1ccc(Br)cc1)Nc1cccc(Br)c1`, the growth in the experiment with NCI-H23 lung was 18.4%; in the experiment on NCI-H226 lung it was 53.1%; in the experiment on NCI-H322M lung, 55.4%; in the experiment on HOP-62 NSCLC, 56.6%; with NCI-H460 lung, 12.2%; with NCI-H522 lung, -28.5% (active). The growth in the experiment on A549/ATCC NSCLC was 32.1%; in the experiment with 786-0 renal it was 68.6%; in the experiment on COLO 205 colon it was 28.1%; in the experiment on DU-145 prostate it was 30.7%; in the experiment with K-562 leukemia it was 4.34% (active); with MALME-3M melanoma, 60.2%. Besides, the growth is 66.6% with MDA-MB-231 breast; 105% in the experiment with RXF 393 renal; 69% in the experiment with SF-268 CNS; 28.1% in the experiment on SF-295 CNS; 76.6% in the experiment with SF-539 CNS; 36.3% with UACC-257 melanoma. In addition, the growth in the experiment with M14 melanoma is 24.1%.
On to `c1ccc2oc(-c3cnc4nonc4n3)cc2c1`, for which the growth was 94.8% with NCI-H23 lung; 92.1% with NCI-H226 lung; 87.7% in the experiment on NCI-H322M lung; 84.7% in the experiment with HOP-62 NSCLC; 95.8% in the experiment with NCI-H460 lung; 78.3% in the experiment on NCI-H522 lung. Moreover, the growth was 96.4% with A549/ATCC NSCLC; 103% with 786-0 renal; 103% with COLO 205 colon; 114% in the experiment on DU-145 prostate; 103% in the experiment on K-562 leukemia; 105% in the experiment on MALME-3M melanoma. For the same compound, the growth is 87.9% in the experiment on MDA-MB-231 breast; 112% in the experiment with RXF 393 renal; 99.7% in the experiment with SF-268 CNS; 103% in the experiment on SF-295 CNS; 101% in the experiment on SF-539 CNS; 99.2% with UACC-257 melanoma. The growth with M14 melanoma was 106%.
Consider `COc1cc(C2CC(c3ccc(Cl)cc3)=NN2C(C)=O)ccc1Oc1ccnc2cc(Cl)ccc12` (configuration not stated), for which the growth with NCI-H23 lung was 64.1%; in the experiment on NCI-H226 lung it was 19.5%; in the experiment on NCI-H322M lung, 53.3%; with HOP-62 NSCLC, 23.1%; in the experiment on NCI-H460 lung, 30.8%; in the experiment with NCI-H522 lung, 40.9%. The growth with A549/ATCC NSCLC is 42.6%; in the experiment with 786-0 renal, 33.6%; with COLO 205 colon it was 26.2%; in the experiment on DU-145 prostate, 36.6%; in the experiment on K-562 leukemia it was 65.3%; in the experiment on MALME-3M melanoma, 53.9%. For the same compound, the growth is 36.1% in the experiment with MDA-MB-231 breast; 46.1% with RXF 393 renal; 57.5% with SF-268 CNS; 18.3% in the experiment on SF-295 CNS; 40.2% in the experiment on SF-539 CNS; 68.5% in the experiment with UACC-257 melanoma. Also, in the experiment with M14 melanoma, the growth is 79.9%.
As to `O=C(O)CSc1ccc(NCc2oc(CO)cc(=O)c2O)cc1`, the growth with NCI-H23 lung is 99.9%; in the experiment on NCI-H226 lung it was 94.8%; in the experiment on NCI-H322M lung, 110%; in the experiment on HOP-62 NSCLC it was 105%; with NCI-H460 lung it was 110%; in the experiment with NCI-H522 lung, 89.3%. The growth was 103% in the experiment on A549/ATCC NSCLC; 96.6% in the experiment on 786-0 renal; 106% in the experiment with COLO 205 colon; 110% in the experiment on DU-145 prostate; 89% in the experiment with K-562 leukemia; 99.6% in the experiment on MALME-3M melanoma. Also, the growth with MDA-MB-231 breast is 97.2%; in the experiment on RXF 393 renal, 110%; with SF-268 CNS, 107%; in the experiment with SF-295 CNS it was 106%; in the experiment on SF-539 CNS, 92.2%; with UACC-257 melanoma, 105%. Also, in the experiment with M14 melanoma, the growth was 74.6%.
With `O=C(CSc1nnc(Cc2ccccc2Nc2c(Cl)cccc2Cl)n1-c1ccccc1)N1N=C(c2ccc3ccccc3c2)CC1c1ccc(Cl)cc1` (configuration not stated), the growth in the experiment on NCI-H23 lung is 96.2%; in the experiment with NCI-H226 lung, 98.8%; in the experiment with NCI-H322M lung it was 90.7%; with HOP-62 NSCLC it was 92.7%; in the experiment on NCI-H460 lung, 106%; in the experiment with NCI-H522 lung it was 66.1%. Besides, the growth was 96.3% in the experiment with A549/ATCC NSCLC; 95.9% in the experiment with 786-0 renal; 102% in the experiment with COLO 205 colon; 94.3% with DU-145 prostate; 101% in the experiment on K-562 leukemia; 95.4% with MALME-3M melanoma. Besides, the growth is 104% in the experiment with MDA-MB-231 breast; 124% with RXF 393 renal; 89.1% in the experiment on SF-268 CNS; 100% in the experiment with SF-295 CNS; 106% in the experiment on SF-539 CNS; 117% with UACC-257 melanoma. In the experiment with M14 melanoma, the growth was 98.4%.
